Targets with a hit are over-represented here; the source holds about 7,900 in all. About 0.6% of all pairs of compound and target were hits. A number with no mark means an inactive call.

Chain of UniProt Q13464 (Q13464 whole entry, looked up): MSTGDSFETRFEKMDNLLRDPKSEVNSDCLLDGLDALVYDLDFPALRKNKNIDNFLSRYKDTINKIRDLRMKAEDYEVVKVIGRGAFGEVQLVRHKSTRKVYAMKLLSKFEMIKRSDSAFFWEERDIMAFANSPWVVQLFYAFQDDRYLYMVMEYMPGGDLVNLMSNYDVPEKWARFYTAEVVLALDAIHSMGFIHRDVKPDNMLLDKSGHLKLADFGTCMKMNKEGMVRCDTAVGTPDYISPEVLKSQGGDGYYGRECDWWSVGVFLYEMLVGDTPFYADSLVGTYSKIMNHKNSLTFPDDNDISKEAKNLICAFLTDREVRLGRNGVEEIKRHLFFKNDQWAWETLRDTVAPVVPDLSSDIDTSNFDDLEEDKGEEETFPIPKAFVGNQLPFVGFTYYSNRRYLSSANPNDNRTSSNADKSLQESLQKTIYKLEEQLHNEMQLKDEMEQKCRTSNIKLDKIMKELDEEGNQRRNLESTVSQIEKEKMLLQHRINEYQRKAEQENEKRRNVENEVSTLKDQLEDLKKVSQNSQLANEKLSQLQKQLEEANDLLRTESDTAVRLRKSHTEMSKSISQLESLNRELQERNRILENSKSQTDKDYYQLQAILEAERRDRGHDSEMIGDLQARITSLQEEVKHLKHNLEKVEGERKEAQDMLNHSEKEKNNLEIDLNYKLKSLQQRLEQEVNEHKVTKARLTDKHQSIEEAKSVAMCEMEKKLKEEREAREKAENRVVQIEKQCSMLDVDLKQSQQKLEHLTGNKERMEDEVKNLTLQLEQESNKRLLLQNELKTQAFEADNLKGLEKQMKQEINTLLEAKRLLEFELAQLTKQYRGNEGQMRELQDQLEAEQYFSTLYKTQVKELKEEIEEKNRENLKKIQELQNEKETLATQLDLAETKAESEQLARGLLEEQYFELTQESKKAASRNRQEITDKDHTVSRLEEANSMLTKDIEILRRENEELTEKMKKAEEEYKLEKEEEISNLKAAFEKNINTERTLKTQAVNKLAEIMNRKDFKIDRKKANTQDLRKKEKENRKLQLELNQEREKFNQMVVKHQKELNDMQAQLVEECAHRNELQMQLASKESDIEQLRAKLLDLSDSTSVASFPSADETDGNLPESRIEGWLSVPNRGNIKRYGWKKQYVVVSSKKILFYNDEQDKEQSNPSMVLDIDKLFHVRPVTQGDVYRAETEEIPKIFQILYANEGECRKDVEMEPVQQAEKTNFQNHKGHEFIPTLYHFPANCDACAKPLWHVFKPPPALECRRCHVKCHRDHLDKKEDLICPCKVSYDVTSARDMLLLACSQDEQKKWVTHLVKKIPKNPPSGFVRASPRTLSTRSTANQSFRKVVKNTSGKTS
Chain of UniProt Q6NUM9 (Q6NUM9 whole entry, looked up): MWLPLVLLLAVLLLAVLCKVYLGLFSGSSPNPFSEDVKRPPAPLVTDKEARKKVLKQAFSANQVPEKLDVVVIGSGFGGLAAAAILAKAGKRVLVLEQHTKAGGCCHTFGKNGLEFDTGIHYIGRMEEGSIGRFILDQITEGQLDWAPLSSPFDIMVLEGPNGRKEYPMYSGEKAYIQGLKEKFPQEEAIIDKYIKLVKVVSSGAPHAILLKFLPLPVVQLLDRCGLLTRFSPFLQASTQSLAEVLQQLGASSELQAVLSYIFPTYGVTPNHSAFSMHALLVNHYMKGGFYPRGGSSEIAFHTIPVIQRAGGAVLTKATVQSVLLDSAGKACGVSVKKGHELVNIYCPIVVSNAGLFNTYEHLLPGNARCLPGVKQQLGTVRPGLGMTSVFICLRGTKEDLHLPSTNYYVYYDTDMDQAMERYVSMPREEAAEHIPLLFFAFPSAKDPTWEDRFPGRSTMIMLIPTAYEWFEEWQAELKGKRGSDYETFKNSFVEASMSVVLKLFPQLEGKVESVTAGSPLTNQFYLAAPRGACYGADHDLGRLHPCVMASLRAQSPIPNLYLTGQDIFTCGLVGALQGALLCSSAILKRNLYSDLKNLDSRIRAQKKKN
Chain of UniProt O00584 (O00584 whole entry, looked up): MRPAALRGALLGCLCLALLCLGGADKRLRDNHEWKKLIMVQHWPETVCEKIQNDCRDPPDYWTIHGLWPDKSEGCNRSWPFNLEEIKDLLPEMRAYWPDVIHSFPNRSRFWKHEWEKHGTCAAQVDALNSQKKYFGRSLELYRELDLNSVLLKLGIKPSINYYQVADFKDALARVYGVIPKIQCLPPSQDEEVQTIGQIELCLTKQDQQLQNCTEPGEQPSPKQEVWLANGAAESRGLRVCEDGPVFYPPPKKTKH
Chain of UniProt Q99643 (Q99643 whole entry, looked up): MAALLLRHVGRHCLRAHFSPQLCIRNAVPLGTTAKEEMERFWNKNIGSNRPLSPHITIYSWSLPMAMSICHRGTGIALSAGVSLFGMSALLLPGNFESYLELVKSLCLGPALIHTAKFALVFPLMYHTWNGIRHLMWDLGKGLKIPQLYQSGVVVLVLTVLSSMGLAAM
Chain of UniProt Q8IZE3 (Q8IZE3 whole entry, looked up): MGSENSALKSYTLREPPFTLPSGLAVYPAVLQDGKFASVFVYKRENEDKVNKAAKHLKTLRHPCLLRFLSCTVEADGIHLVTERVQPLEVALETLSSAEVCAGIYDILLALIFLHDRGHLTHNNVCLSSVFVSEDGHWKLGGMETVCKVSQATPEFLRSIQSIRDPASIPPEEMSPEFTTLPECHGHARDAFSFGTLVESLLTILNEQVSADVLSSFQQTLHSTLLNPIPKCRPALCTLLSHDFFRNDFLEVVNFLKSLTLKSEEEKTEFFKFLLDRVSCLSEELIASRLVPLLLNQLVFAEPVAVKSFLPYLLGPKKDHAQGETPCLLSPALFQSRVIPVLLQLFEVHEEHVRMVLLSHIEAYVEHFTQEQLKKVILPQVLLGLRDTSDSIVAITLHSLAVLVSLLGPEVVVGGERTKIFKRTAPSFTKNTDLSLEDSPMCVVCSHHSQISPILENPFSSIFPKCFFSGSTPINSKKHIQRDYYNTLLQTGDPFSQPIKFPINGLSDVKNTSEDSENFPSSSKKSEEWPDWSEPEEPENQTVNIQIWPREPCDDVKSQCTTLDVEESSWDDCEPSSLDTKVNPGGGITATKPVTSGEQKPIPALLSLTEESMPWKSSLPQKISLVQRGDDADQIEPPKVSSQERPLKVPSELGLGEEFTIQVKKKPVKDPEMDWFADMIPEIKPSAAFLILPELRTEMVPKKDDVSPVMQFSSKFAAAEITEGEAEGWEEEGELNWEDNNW
Chain of UniProt Q04864 (Q04864 whole entry, looked up): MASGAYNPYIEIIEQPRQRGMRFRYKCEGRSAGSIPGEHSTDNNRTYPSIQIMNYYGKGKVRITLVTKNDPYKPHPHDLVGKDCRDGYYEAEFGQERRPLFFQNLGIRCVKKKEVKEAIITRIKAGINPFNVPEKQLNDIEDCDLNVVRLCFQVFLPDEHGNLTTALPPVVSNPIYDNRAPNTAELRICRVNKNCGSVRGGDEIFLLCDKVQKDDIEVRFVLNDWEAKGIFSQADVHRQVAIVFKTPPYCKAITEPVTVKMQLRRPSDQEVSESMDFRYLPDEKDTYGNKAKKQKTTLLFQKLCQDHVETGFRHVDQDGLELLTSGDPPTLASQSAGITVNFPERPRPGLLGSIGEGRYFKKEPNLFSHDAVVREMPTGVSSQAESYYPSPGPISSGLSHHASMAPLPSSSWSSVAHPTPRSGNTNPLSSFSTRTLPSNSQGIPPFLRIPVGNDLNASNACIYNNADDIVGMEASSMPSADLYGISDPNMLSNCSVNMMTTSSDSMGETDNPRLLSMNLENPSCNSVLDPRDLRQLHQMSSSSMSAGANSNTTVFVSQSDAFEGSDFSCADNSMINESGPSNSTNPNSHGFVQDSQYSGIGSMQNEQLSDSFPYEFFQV
Chain of UniProt P18754 (P18754 whole entry, looked up): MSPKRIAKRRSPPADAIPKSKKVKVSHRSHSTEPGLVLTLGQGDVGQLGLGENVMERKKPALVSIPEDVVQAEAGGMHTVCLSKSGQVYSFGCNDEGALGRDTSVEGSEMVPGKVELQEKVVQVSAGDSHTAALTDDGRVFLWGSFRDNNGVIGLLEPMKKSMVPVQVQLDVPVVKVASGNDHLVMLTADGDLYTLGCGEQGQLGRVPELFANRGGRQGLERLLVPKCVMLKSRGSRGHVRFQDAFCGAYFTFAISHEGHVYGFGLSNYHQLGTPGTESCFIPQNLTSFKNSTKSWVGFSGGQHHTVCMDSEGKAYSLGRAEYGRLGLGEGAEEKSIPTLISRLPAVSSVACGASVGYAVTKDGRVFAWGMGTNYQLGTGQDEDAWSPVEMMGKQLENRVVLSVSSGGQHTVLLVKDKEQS
Chain of UniProt Q9NRX5 (Q9NRX5 whole entry, looked up): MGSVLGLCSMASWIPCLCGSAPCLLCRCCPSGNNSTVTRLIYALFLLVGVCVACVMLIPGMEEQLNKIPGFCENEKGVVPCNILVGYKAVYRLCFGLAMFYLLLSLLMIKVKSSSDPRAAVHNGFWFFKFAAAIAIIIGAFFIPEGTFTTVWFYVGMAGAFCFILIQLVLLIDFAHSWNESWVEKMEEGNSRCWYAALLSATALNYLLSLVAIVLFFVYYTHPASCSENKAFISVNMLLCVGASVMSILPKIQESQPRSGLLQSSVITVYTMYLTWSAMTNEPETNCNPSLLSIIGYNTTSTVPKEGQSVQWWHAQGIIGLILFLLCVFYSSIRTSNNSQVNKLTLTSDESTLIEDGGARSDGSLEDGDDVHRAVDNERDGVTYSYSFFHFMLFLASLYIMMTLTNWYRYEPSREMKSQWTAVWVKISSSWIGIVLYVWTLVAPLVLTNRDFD
Chain of UniProt O43665 (O43665 whole entry, looked up): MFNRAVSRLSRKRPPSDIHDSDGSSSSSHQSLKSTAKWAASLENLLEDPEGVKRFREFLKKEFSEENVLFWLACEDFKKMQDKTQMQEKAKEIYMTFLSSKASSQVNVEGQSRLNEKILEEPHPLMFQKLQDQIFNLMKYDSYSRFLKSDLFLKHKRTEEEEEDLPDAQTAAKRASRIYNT
Chain of UniProt Q9BUV8 (Q9BUV8 whole entry, looked up): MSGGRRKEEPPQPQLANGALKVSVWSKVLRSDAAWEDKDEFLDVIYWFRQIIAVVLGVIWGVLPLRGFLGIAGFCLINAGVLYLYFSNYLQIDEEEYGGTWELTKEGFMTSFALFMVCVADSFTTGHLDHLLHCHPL

Compound in the first experiment: C1=CC2=NC=CN=C2C=C1/C=C/3\C(=O)NC(=O)S3
The experiment in a line: log2 fold change, soluble protein after heating vs DMSO (PISA); higher = thermal stabilisation; K562 cells, 10 uM, 30 min; active = over 0.2 and 3.5 SD of the protein, either way, in both replicates (recomputed). Summed up:
(§1)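 Soluble protein was quantified by TMTpro 16plex LC-MS/MS after channel sums were equalised. It was obtained as the supernatant after 21,000xg for 90 min from pooled aliquots of K562 cells (2×10^6 cells/mL, 10 μM compound, 30 min) heated for 3 min across 48°C-58°C and extracted in PBS with 0.5% NP-40 at 4°C. Thermal stability values are relative to control samples and come from duplicates. They are given as log2 fold changes.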
Take RPS3 (UniProt P23396): the log2 fold change was -0.027.

Take SDHC (UniProt Q99643): the log2 fold change was 0.17.

In the case of REL (UniProt Q04864), the log2 fold change was -0.037.

As to SERINC1 (UniProt Q9NRX5), the log2 fold change was 0.085.

Consider RPS9 (UniProt P46781), for which the log2 fold change was -0.011.

Turning to RPS27A (UniProt P62979), the log2 fold change is -0.033.

RPS18 (UniProt P62269): the log2 fold change is -0.089.

For the target RBM33 (UniProt Q96EV2), the log2 fold change is 0.01.

As for SEC23IP (UniProt Q9Y6Y8), the log2 fold change was 0.229.

Consider RRAGB (UniProt Q5VZM2), for which the log2 fold change is 0.

With RPS16 (UniProt P62249), the log2 fold change was -0.043.

With RPS4X (UniProt P62701), the log2 fold change is -0.033.

With RABGGTA (UniProt Q92696), the log2 fold change is 0.025.

As to RSL1D1 (UniProt O76021), the log2 fold change was 0.057.

For ROR2 (UniProt Q01974), the log2 fold change was 0.011.

On to SEC16A isoform 5 (UniProt O15027), for which the log2 fold change was -0.018.

RETSAT (UniProt Q6NUM9): the log2 fold change was 0.002.

On to RAB5C isoform 2 (UniProt P51148), for which the log2 fold change was 0.014.

Take RSF1 (UniProt Q96T23): the log2 fold change is 0.012.

As for SCAMP2 (UniProt H3BUB6), the log2 fold change was -0.163.

Take RSRC2 (UniProt Q7L4I2): the log2 fold change is 0.018.

With RAB5IF isoform 5 (UniProt Q9BUV8), the log2 fold change was 0.112.

For RGS10 (UniProt O43665), the log2 fold change was 0.002.

As for ROCK1 (UniProt Q13464), the log2 fold change was 0.027.

On to SCYL3 isoform 2 (UniProt Q8IZE3), for which the log2 fold change was -0.024.

In the case of SCAF11 (UniProt Q99590), the log2 fold change is -0.076.

In the case of RCC1 isoform 2 (UniProt P18754), the log2 fold change was -0.004.

For RPS6KA2 isoform 2 (UniProt Q15349), the log2 fold change is 0.06.

Take RNASET2 (UniProt O00584): the log2 fold change was -0.014.

With RBM48 isoform 2 (UniProt Q5RL73), the log2 fold change was 0.055.

Take RPS3A (UniProt P61247): the log2 fold change was -0.035.

As for RRP9 (UniProt O43818), the log2 fold change was 0.03.

Regarding SASH1 (UniProt O94885), the log2 fold change is -0.009.

Regarding RIPK1 (UniProt Q13546), the log2 fold change was -0.016.

Compound in the next experiment: C1=CC=C(C=C1)C2=NC(=C(N2)C3=CC=NC=C3)C4=CC(=C(C=C4)Cl)O
The description is as above. The essentials:
as §1
Turning to RPS3 (UniProt P23396), the log2 fold change was -0.073.

Consider SDHC (UniProt Q99643), for which the log2 fold change is 0.104.

On to REL (UniProt Q04864), for which the log2 fold change was -0.029.

SERINC1 (UniProt Q9NRX5): the log2 fold change is 0.018.

As to RPS9 (UniProt P46781), the log2 fold change was 0.047.

Take RPS27A (UniProt P62979): the log2 fold change is 0.004.

Take RPS18 (UniProt P62269): the log2 fold change is -0.024.

As to RBM33 (UniProt Q96EV2), the log2 fold change is 0.001.

With SEC23IP (UniProt Q9Y6Y8), the log2 fold change was -0.023.

On to RRAGB (UniProt Q5VZM2), for which the log2 fold change is 0.021.

Regarding RPS16 (UniProt P62249), the log2 fold change is -0.049.

In the case of RPS4X (UniProt P62701), the log2 fold change is -0.043.

As for RABGGTA (UniProt Q92696), the log2 fold change was 0.036.

For the target RSL1D1 (UniProt O76021), the log2 fold change is -0.141.

Take ROR2 (UniProt Q01974): the log2 fold change is 0.076.

In the case of SEC16A isoform 5 (UniProt O15027), the log2 fold change was 0.044.

Regarding RETSAT (UniProt Q6NUM9), the log2 fold change is 0.056.

Consider RAB5C isoform 2 (UniProt P51148), for which the log2 fold change is 0.012.

As for RSF1 (UniProt Q96T23), the log2 fold change was 0.089.

In the case of SCAMP2 (UniProt H3BUB6), the log2 fold change is -0.281.

As to RSRC2 (UniProt Q7L4I2), the log2 fold change was 0.019.

With RAB5IF isoform 5 (UniProt Q9BUV8), the log2 fold change was 0.373 (active).

Consider RGS10 (UniProt O43665), for which the log2 fold change is 0.073.

With ROCK1 (UniProt Q13464), the log2 fold change is -0.007.

For SCYL3 isoform 2 (UniProt Q8IZE3), the log2 fold change was 0.058.

For SCAF11 (UniProt Q99590), the log2 fold change is -0.014.

For RCC1 isoform 2 (UniProt P18754), the log2 fold change was -0.003.

Consider RPS6KA2 isoform 2 (UniProt Q15349), for which the log2 fold change is -0.132.

As for RNASET2 (UniProt O00584), the log2 fold change is -0.001.

In the case of RBM48 isoform 2 (UniProt Q5RL73), the log2 fold change is -0.144.

As to RPS3A (UniProt P61247), the log2 fold change is -0.028.

Take RRP9 (UniProt O43818): the log2 fold change was -0.114.

Turning to SASH1 (UniProt O94885), the log2 fold change was 0.005.

With RIPK1 (UniProt Q13546), the log2 fold change is 0.004.

The values above are taken from the supplement of paper PMC10849652.
